The values below come from PubChem BioAssay AID1508600 (Functional Genomics Laboratory (NCATS/FGL), 2020).

About 3,700 (7%) of roughly 53,000 sequences were called active. Many of the other results were omitted from the sample, so actives are more common in it than they were. A number with no mark means an inactive call.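 The calls were made as follows: active = gene knockdowns whose robust z-score for IL-1 alpha signal is at least 2 or at most -2, so actives lie on both sides; inactive = the rest.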

The experiment in a line: Components of the Cytosolic LPS Sensing Pathway: Gene Identification via Genome-wide siRNA Screen.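 Also: robust z of the log signal after scaling to non-targeting control siRNA wells of the plate.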 The following applies: RAW264.7 macrophages, IL-1a HTRF, actives lie on both sides, screened at 100 nM (by protocol), cells primed 5 h with Pam3CSK4 first. The essentials: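 IL-1a HTRF of supernatants after 24 hour LipidA transfection of Pam3CSK4-primed (5 hours) RAW264.7 cells, 48h post-siRNA transfection (100 nM). Scores: percent of plate negative-control median, then log-based robust z-score.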
In general terms: TR-FRET usually uses a lanthanide donor and a delayed reading to cut background.
Regarding GGACAUUUUUAUUAGUGGATT against Gtpbp8, the z-score was 1.04.
Next, CGGUUACAGGUGAAAUCCUTT against Sval1: -1.36; GGAGGUAACGCAUGUUACATT against 4930483J18Rik: 0.393; GGCAUGAUGAUAUUUGAAATT against Glrp1: -0.142.
With GCACAGCUUUUUGGAUCUGTT against Zfyve26, the z-score is -0.75.
Turning to GAAUUGUCUUACUUGGAAATT against Gimap4, the z-score is 2.05 (active).
Next, GCCUGUAUAGAUGCUAUUCTT against Setd1a: -0.894.
Next, GGAAUGCAUGAUGAUGUCATT against Prl7a2: -0.783.
In the case of CCUACACUAAAAUUCACCATT against Muc15, the z-score was -0.549.
As to GCACUGAACUUUCCUGACCTT against Ppdpf, the z-score is 1.78.
Turning to GGGAAGUGGAAACAGUUCUTT against Icam2, the z-score is 0.461.
Next, GGAAGAACAAAAAACCAUGTT against Sf3b2: -2.14 (active); GGUGACUGGUAAAUGCCAGTT against Olfr1502: -0.428.
For the sequence GGCUAUGCUUUUGUCCAGUTT against Raly, the z-score was -0.392.
For the sequence GCAUGCGUGAGAAACUGAUTT against Clec2e, the z-score was -0.152.
Turning to GGUAAUGAUACCUUGAAUGTT against H60a, the z-score is 2.11 (active).
As for GGGAAUUUAAUUUUUCGUGTT against Sfn, the z-score was -0.642.
Regarding GCUACAAAGAGUAAAACUGTT against Zfp251, the z-score was 1.01.
Turning to GGUCACAAUGGUUUAAGGATT against Tacr1, the z-score is -0.943.
Take CCAACGAAGCCAAUAAAUGTT against Pmis2: the z-score was -2.12 (active).
On to GCUUUUCAGUCUCAUAGUGTT against Huwe1, for which the z-score is 0.468.
As to GGUAGUUCAGAUCUGAUUUTT against Svep1, the z-score is 0.599.
With GGAUCAUUUACAUUCAUACTT against Alg12, the z-score was -2.6 (active).
Next, GGCUACAGCCGUCAAAGAUTT against R74862: -0.091; CCAUCCUUCCGAAAGACGATT against Lcn10: 0.465; GGGCAAGUACAAGCGUAACTT against Jph4: -1.5.
For the sequence CCUUUCAGACCAGUUCAUUTT against Ppp1r17, the z-score is 0.193.
For the sequence GCACUAAGUCCCAUGUGUCTT against Trim11, the z-score was -1.01.
Next, GGACAGCAGUAAAUAUACUTT against Coq3: 0.423; CCCUGUUAAGGAAUGCAAATT against Chil1: 0.367.
As for GCUCUUGUAAAUUUGUGAATT against Usp10, the z-score is -0.331.
Turning to GCACUAUGACUACAAGAGUTT against Olfr1457, the z-score is -0.965.
For the sequence GGAUAUGGGAAUGAAAGCATT against Nyap2, the z-score was -2.21 (active).
In the case of GGAUCAAUGAAAAUGAGAATT against Fzr1, the z-score was -0.0554.
Consider GGCGCAACGAAUAAAAAUATT against D630023F18Rik, for which the z-score is -0.581.
With GCCUUAAGAGAUGUAUUUCTT against Vmn1r33, the z-score was -0.042.
Take CCCAAAACGGUAGCUUAAGTT against Rcc1: the z-score is -0.0143.
Turning to CGUACAGUGAUGAUUUUGATT against Cep162, the z-score was 0.218.
For GGUAUCAGUAGCUGAUGUGTT against Pde8a, the z-score is 1.36.
Turning to CCCGUCACCACUUAACAUGTT against Rasal2, the z-score is 0.699.
For the sequence GGAAGCAAUGAUCAAUUAUTT against Ppp2r3c, the z-score was 0.752.
For CCACUGUGAGACACAUAAGTT against Muc4, the z-score is -3.25 (active).
With GCACAACGACCUUUCCAGGTT against Chst12, the z-score was -0.561.
Under GGUUUUGCCUCCCAUAGUATT against Ssty1 stands 0.112.
Under GGGCAUUAGGGUGGUAGCATT against Gapdhs stands -0.826; under GGCGAUAUUCUUAAUUAUCTT against Mfsd6, 0.735.
For GGUAUCUACCAGUACGAGATT against Izumo4, the z-score is -1.59.
Under GUAUGUUGACAUUUGCCUGTT against Olfr113 stands -2.05 (active); under GGAACCAAAAGCCUGGCGATT against Pkd1l3, -1.68.
Under GGAGUUAGAUGCCCUCAAGTT against Trappc6a stands -0.796; under GGAAAAGAAGUUUAAACGGTT against Svs6, -0.413; under GGAGAUGAUCGACGAAGUATT against Tnnc1, 0.914.
In the case of CCUCAUGUCUGGCAUCUUGTT against Egr4, the z-score was -1.7.
For the sequence GGCUUCGCUCUGGUUUACUTT against Rap1b, the z-score is 0.323.
For GGUUAAUUCCAACAAAGCATT against Orc4, the z-score was -0.529.
Regarding GGAGCUCGAAAAAUUUCAATT against Igfl3, the z-score is 2.13 (active).
GGUCCUAAAGCCUUUUCUATT against Mrpl10: the z-score was 0.199.
GCAAGUGGAGUUUAUUGAUTT against Dbndd2: the z-score was -0.0399.
In the case of “GGAAGAGGAACAGUUAGCCTT against Zfp553”, the z-score was -0.24.
In the case of CCGCCUGGAUAAUUAUGAUTT against Cltc, the z-score was 0.309.
On to GGACAAAAGGCAAUCUACATT against Mettl18, for which the z-score was 2.8 (active).
GGAGACUACUUUGUGUUUUTT against Ermp1: the z-score was 0.933.
In the case of GGCUUGAAUCACCAACCAGTT against Sgcz, the z-score is 0.224.
Take GGUUACCCAACUUGAAGGATT against Parp16: the z-score is 1.37.
As to GGAGAAGCUAAGAAACGAGTT against Acyp2, the z-score is -0.696.
For the sequence GGACUUUGUGGAGAAUGUCTT against Cyp1a2, the z-score was -0.876.
With GGUACUGGACCAAAUUGCUTT against Ppp1r15b, the z-score is 2.26 (active).
Consider GGAUGUCACUCUUGCAUUGTT against Olfr948, for which the z-score was 0.75.
As for GCUGCACAAGUGAUAUCCGTT against Trim26, the z-score is 0.397.
For GGUUAGUAGUCUUCUUAUCTT against Olfr1173, the z-score was 0.291.
Turning to GCACUGGAAUGUCAUCUCGTT against Casp3, the z-score is 2.9 (active).
In the case of GGCAAGUCUAAAAUACAUUTT against St6galnac4, the z-score was -0.439.
CCGAUAAUAUCAAUGGAAATT against Med24: the z-score is 0.744.
Under GGAAAGGACAAGAAAAUUUTT against Strn stands -2.03 (active); under GGAGGAAUUUCAAAUACUATT against A530032D15Rik, 0.853; under GGGAUUCCACGGAUACUGUTT against Rnase13, -0.858.
In the case of GGUGAAGAUCUGAUAAGAATT against Epb41, the z-score is -1.44.
CCUCUGGAUCUACGAGCUGTT against Odf4: the z-score is -0.00669.
As to GGAGAUAAAGUCUUAUCACTT against Misp, the z-score was -2.05 (active).
On to GGUAGCACUUUGUAUUUUATT against Spg7, for which the z-score is 0.575.
Under GCUCGAACAUCUCUUGGUCTT against Capn9 stands 0.186; under GGUGCUGCUGAGAUUUUUCTT against Pxt1, 0.555; under GGUGUACAUGGACAUCAAGTT against Ppie, 0.0171.
Next, GGCUCUCUGUCUGGAAAAGTT against Vcan: -1.25; GGAGGAAUUCAUUAGAAACTT against Psmc1: -2.04 (active).
For GGAACUUUAUGUCUCCUACTT against Lrrc56, the z-score is -0.988.
On to GCAUCUUAGGCAUUGCUAGTT against Pcna, for which the z-score is -0.156.
With “GGGCUCUUGUGUUAAGGCATT against Krt27”, the z-score was -0.119.
As for GCAUCGUUUGUGAGAAUUUTT against Perp, the z-score is -0.61.
Next, GGAGGCUGUUGUGGAUCUUTT against Acin1: 1.03.
As for GGAUAUCGUUGUUUCUGAGTT against Lmbr1, the z-score was -1.
As to GCAUUCCAACGGAUUUAAUTT against Dag1, the z-score was 2.21 (active).
In the case of CCCUCAUUCUCUAGCGUGATT against H2-K1, the z-score is -1.07.
In the case of GGAGGAACAAUCAUCUAUATT against Ripk2, the z-score is 1.1.
Consider CCCUUUCAACCAUUAAGCUTT against Kcns2, for which the z-score is 0.243.
GCAGUGAAGUCCAAGUUAGTT against Pold3: the z-score is -0.456.
Turning to CCCUCAACCUCCAACCACATT against Ceacam1, the z-score is -2.15 (active).
For GCUGUAAGCCAAUUAACAUTT against Emp1, the z-score is 1.06.
Regarding GGCUAUGUUAAUUUGUCCCTT against Hc, the z-score was 0.00272.
For the sequence GGGAUAUCCCAGAACAAGATT against Vps37a, the z-score is 0.336.
In the case of GGAGAAAAGUACCAAGAUGTT against Ifi27l2b, the z-score is -1.15.
Take GCUGGAAGCAUUUGUUUUUTT against Uap1: the z-score is 2.19 (active).
Regarding GGACUGUAUGUGGAAUGGCTT against Bmyc, the z-score is -0.46.
Consider GGUGGGCACUCUGGUUUUUTT against Eif4e, for which the z-score is 4.66 (active).
GGAUUUGUUUUCACCAAGATT against Dmd: the z-score is 0.3.
Take GGAUUUCAAGGGAAUUUGATT against Wbp4: the z-score was -0.271.
On to GCCGAGUUUACUUGUUUGATT against Exd1, for which the z-score is 0.554.
